The supplement of paper PMC3545927
The list shows a part of the results. The hit rate among all sequences tested is not known here.

B1: HC120 (peptide)
chain: CAVVCCPMSYAGNASASA
B2: FS-2531 (peptide)
chain: CARVKRPIENAGNASASA
B3: FS-2242 (peptide)
chain: CARVKRTHVPAGNASASA
B4: FS-2099 (peptide)
chain: CARVKRFIQEAGNASASA
B5: FS-2804 (peptide)
chain: CARSFRRIAGAGNASASA
B6: FS-2533 (peptide)
chain: CARVKRRIENAGNASASA
B7: FS-1939 (peptide)
chain: CARVKRQKISAGNASASA
B8: HC2506 (peptide)
chain: CASTMCSAHLAGNASASA
B9: HC1817 (peptide)
chain: CADSMEECSQAGNASASA
B10: HC2449 (peptide)
chain: CAEYEVPCHRAGNASASA
B11: FS-947 (peptide)
chain: CANSSRSKKPAGNASASA
B12: FS-1840 (peptide)
chain: CARSIRDILAAGNASASA
B13: FS-1872 (peptide)
chain: CARVKRNILAAGNASASA
B14: FS-407 (peptide)
chain: CACVSRSKRDAGNASASA
B15: FS-406 (peptide)
chain: CACVLRSKRDAGNASASA
B16: FS-335 (peptide)
chain: CAHWSMSKRDAGNASASA
B17: HC2561 (peptide)
chain: CASTPCSANLAGNASASA
B18: HC1459 (peptide)
chain: CADVVTKLPLAGNASASA
B19: HC1462 (peptide)
chain: CAPLAVMGSSAGNASASA
B20: HC1540 (peptide)
chain: CAFTEAMTRYAGNASASA
B21: FS-1274 (peptide)
chain: CARTSRRKRAAGNASASA
B22: FS-619 (peptide)
chain: CAPKARRKRYAGNASASA
B23: FS-958 (peptide)
chain: CARTSRRKRYAGNASASA
B24: HC898 (peptide)
chain: CAITLPQDAVAGNASASA
B25: HC675 (peptide)
chain: CAITAYAQQTAGNASASA
B26: HC654 (peptide)
chain: CAGADTAACGAGNASASA
B27: HC206 (peptide)
chain: CACGWAGWLLAGNASASA
B28: HC1981 (peptide)
chain: CAENTTPCSGAGNASASA
B29: HC1264 (peptide)
chain: CASAPSLKATAGNASASA
B30: HC1762 (peptide)
chain: CAMEECSQQLAGNASASA
B31: FS-385 (peptide)
chain: CAVCPRMKRKAGNASASA
B32: HC1774 (peptide)
chain: CAMEECSQHKAGNASASA
B33: FS-1326 (peptide)
chain: CAGARRAKRKAGNASASA
B34: FS-1467 (peptide)
chain: CAMAARMKRKAGNASASA
B35: HC135 (peptide)
chain: CAEVVSSTWVAGNASASA
B36: HC941 (peptide)
chain: CAVFTGLTHIAGNASASA
B37: HC628 (peptide)
chain: CAQMVIIKLGAGNASASA
B38: FS-1039 (peptide)
chain: CANPQRFDRIAGNASASA
B39: FS-1212 (peptide)
chain: CAIFKRKKRIAGNASASA
B40: FS-183 (peptide)
chain: CAQNERSYRIAGNASASA
B41: FS-345 (peptide)
chain: CAKTNRKTRFAGNASASA
B42: FS-1346 (peptide)
chain: CAILQRLKRIAGNASASA
B43: FS-450 (peptide)
chain: CAKKRRATRFAGNASASA

Target: furin, P09958
Sequence (P09958 whole entry): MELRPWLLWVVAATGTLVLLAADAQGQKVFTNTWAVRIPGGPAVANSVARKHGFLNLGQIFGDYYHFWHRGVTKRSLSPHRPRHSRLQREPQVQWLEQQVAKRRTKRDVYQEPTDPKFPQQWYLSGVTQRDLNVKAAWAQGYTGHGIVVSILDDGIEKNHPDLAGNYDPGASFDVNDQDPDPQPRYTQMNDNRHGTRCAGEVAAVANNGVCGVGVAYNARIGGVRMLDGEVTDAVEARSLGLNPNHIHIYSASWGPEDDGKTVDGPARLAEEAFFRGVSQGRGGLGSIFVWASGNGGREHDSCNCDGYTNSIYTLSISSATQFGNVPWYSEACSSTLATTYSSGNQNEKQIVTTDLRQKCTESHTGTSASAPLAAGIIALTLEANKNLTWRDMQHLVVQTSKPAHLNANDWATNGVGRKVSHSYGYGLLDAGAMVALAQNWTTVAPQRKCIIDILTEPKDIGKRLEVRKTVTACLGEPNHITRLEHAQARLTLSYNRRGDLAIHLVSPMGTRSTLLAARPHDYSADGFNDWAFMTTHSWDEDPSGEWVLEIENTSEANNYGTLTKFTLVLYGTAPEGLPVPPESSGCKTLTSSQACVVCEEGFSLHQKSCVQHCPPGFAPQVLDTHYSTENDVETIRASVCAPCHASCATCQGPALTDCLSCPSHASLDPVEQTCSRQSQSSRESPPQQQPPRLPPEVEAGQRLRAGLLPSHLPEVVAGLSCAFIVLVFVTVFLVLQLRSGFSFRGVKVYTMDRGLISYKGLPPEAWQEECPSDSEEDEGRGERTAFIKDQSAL
Assay: furin cleavage Z-score vs untreated control; higher = more cleavage, active = 3.5 or more, inactive = 1 or less, 8 variable residues between constant flanks
Outline: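 To give the cleavage Z-score, log read counts were set against furin-free reactions, lowess-adjusted and scaled by median absolute deviation. These counts came from PCR adapter-tagged, sequenced DNA released when purified furin cut 8-mer peptides fused to a cDNA oligonucleotide and held on magnetic beads by their N-terminus. Digests were 0.01 ml, 1:10 enzyme:substrate, in 50 mM HEPES pH 7.5 with CaCl2 and NaCl, for 7.5, 15 or 30 min.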

Row | Sequence | furin cleavage Z-score (7.5 min) | furin cleavage Z-score (15 min) | furin cleavage Z-score (30 min)
1 | B1 | -0.00854 (inactive) | 1.19 | 0.154 (inactive)
2 | B2 | -0.853 (inactive) | 0.717 (inactive) | -0.955 (inactive)
3 | B3 | 4.22 (active) | 8.01 (active) | 3.97 (active)
4 | B4 | 5.75 (active) | 5.53 (active) | 5.92 (active)
5 | B5 | -0.414 (inactive) | -1.36 (inactive) | -1.34 (inactive)
6 | B6 | 4.86 (active) | 7.07 (active) | 8.34 (active)
7 | B7 | 2.51 | 3.08 | 4.8 (active)
8 | B8 | -0.111 (inactive) | 1.36 | 2.15
9 | B9 | 1.19 | 1.94 | 0.888 (inactive)
10 | B10 | -0.191 (inactive) | 0.0222 (inactive) | -0.958 (inactive)
11 | B11 | -0.794 (inactive) | -0.615 (inactive) | -1.7 (inactive)
12 | B12 | -1.31 (inactive) | 1.74 | 2.38
13 | B13 | 5.27 (active) | 8.45 (active) | 8.24 (active)
14 | B14 | 13 (active) | 10.3 (active) | 7.76 (active)
15 | B15 | 9.82 (active) | 8.74 (active) | 6.13 (active)
16 | B16 | -1.15 (inactive) | 0.288 (inactive) | 0.917 (inactive)
17 | B17 | 0.829 (inactive) | 0.852 (inactive) | 0.011 (inactive)
18 | B18 | 0.775 (inactive) | 0.418 (inactive) | 0.0796 (inactive)
19 | B19 | 0.481 (inactive) | 1.18 | -0.14 (inactive)
20 | B20 | 1.26 | -0.149 (inactive) | -0.331 (inactive)
21 | B21 | 10.3 (active) | 9.52 (active) | 6.92 (active)
22 | B22 | 11.3 (active) | 13.4 (active) | 11.2 (active)

Row | Sequence | furin cleavage Z-score (7.5 min) | furin cleavage Z-score (15 min) | furin cleavage Z-score (30 min)
23 | B23 | 11.4 (active) | 13.5 (active) | 9.45 (active)
24 | B24 | -0.191 (inactive) | -0.999 (inactive) | -1.58 (inactive)
25 | B25 | -0.902 (inactive) | -0.292 (inactive) | -0.928 (inactive)
26 | B26 | -0.934 (inactive) | -0.244 (inactive) | -0.368 (inactive)
27 | B27 | 0.181 (inactive) | -0.831 (inactive) | -0.0867 (inactive)
28 | B28 | -1.67 (inactive) | 0.267 (inactive) | -0.382 (inactive)
29 | B29 | -1.75 (inactive) | -0.175 (inactive) | -1.74 (inactive)
30 | B30 | 1.29 | 0.207 (inactive) | 0.503 (inactive)
31 | B31 | 6.36 (active) | 7.19 (active) | 7.64 (active)
32 | B32 | -0.682 (inactive) | 0.0797 (inactive) | -0.301 (inactive)
33 | B33 | 5.27 (active) | 5.92 (active) | 5.79 (active)
34 | B34 | 8.01 (active) | 8.75 (active) | 8.6 (active)
35 | B35 | 0.7 (inactive) | -1.48 (inactive) | 0.771 (inactive)
36 | B36 | -1.4 (inactive) | 0.134 (inactive) | -1.78 (inactive)
37 | B37 | 1.18 | -0.535 (inactive) | 0.271 (inactive)
38 | B38 | -0.635 (inactive) | -0.196 (inactive) | 0.174 (inactive)
39 | B39 | 3.24 | 3.6 (active) | 5.56 (active)
40 | B40 | -0.223 (inactive) | 1.02 | 0.628 (inactive)
41 | B41 | 1.94 | 3.24 | 4.81 (active)
42 | B42 | 3.62 (active) | 3.86 (active) | 6.79 (active)
43 | B43 | 1.73 | 3.42 | 4.38 (active)
